# Most compounds without a hit are left out; they make up all but 28% or so of the library.
# CYP2C19 inh: blockers of cytochrome P450 2C19 activity – biochemical, luminescence, ADME assay, primary screen; 21% of 96,000 active; CYP2C19 Supersomes, luciferin-H EGE luminescence, 30 min; inhibition, % at 5 µM;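 active = CYP2C19 inhibition above a set limit at 5 µM in the primary screen, cut at about 50% in these data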;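 also: plate controls were negative control wells for no effect and 2.5 mM tranylcypromine positive control for full effect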
# CYP2C9 activ: human CYP2C9 activators, primary screen, biochemical, luminescence; Cytochrome P450 2C9 (Homo sapiens), P11712; recombinant CYP2C9, luciferin-H conversion; active compounds read high; factor 1 = untreated enzyme, 0 = blocked; activation factor at 5 µM; 1.4% of 96,000 active;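 active = activation factor of 2 or more for CYP2C9 at a 5 µM dose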;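 also: 0 = sulfaphenazole-blocked wells and 1 = vehicle-only wells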
# CYP2C19 act: human CYP2C19 activators, primary screen, biochemical, luminescence; Cytochrome P450 2C19 (Homo sapiens), P33261; recombinant CYP2C19, luciferin-H EGE luminescence; active compounds read high; 0 = fully inhibited enzyme, 1 = untreated enzyme; activation factor at 5 µM; 96,000 tested, under 10 active;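 active = activation factor of at least 2 at 5 µM in the primary screen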;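 also: 0 = wells with 2.5 mM tranylcypromine and 1 = vehicle-only wells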
# CD11b adhes inh: inhibitors of CD11b/CD18 adhesion to fibrinogen, primary screen, K562 cells, luminescence | Integrin beta-2 (Homo sapiens) + Integrin alpha-M (Homo sapiens), P05107+P11215 | ATPlite luminescence; Mn2+ added to activate the integrin | inhibition, % at 10 µM | 0.54% of 93,000 active | AID 1497, 2009;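 active = primary inhibition of 50% or more at 10 µM, then 40% or more on retest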
# Target sequence (P05107 whole entry, looked up, other chains not shown): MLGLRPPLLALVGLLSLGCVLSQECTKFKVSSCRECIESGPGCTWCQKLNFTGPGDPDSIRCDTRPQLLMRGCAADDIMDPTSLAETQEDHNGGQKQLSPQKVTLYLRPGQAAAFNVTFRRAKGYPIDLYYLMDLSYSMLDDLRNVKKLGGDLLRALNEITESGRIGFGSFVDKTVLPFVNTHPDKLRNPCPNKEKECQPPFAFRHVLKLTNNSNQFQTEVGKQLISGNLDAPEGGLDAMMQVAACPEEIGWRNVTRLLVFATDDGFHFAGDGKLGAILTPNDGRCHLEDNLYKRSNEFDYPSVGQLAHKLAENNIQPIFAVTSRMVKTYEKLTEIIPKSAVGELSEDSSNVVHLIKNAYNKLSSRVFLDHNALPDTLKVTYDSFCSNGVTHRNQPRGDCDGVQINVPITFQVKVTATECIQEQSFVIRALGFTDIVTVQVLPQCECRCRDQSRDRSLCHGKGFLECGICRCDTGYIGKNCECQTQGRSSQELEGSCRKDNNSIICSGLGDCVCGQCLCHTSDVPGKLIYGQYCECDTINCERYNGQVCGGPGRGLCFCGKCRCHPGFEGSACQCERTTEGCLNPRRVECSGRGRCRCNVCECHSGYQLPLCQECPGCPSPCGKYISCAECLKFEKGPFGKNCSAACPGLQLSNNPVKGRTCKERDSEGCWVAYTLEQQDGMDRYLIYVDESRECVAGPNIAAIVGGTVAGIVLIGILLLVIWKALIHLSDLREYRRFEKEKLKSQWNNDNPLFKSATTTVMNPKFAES
# CYP2C9 inhib: blockers of cytochrome P450 2C9 activity – biochemical, luminescence, ADME assay, primary screen. P11712. CYP2C9 Supersomes, luciferin-H conversion. inhibition, % at 5 µM. 20% of 96,000 active. AID 777, 2007;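 active = blocking of liver enzyme CYP2C9 beyond about 50% at 5 µM, limit read from the data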
# Mac1 fbg enh: enhancers of CD11b/CD18 adhesion to fibrinogen, primary screen, K562 cells, luminescence; activation, % at 10 µM; AID 1499, 2009; ATPlite luminescence; 0.07% of 93,000 active;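 active = 10 µM primary screen giving 50% or more activity, confirmed by 40% or more on retest at that dose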
# Starred values were filed as active, the others as inactive; . = not tested or not shown.
SMILES,CYP2C19 inh,CYP2C9 activ,CYP2C19 act,CD11b adhes inh,CYP2C9 inhib,Mac1 fbg enh
CC(C)(C)/C(O)=C(/C#N)c1nc2ccccc2[nH]1,39,0.4,0.6,-22,64*,1
C=CCn1c(COc2ccccc2F)nnc1SCC(=O)c1c[nH]c2ccccc12,.,.,.,5,.,1
CC1(C)Cc2c(sc3c4nnnn4c4nnnn4c23)CO1,7,0.9,0.9,-9,7,-1
Cc1cccc(-c2nnc3sc(-c4ccccc4C)nn23)c1,89*,0.2,0.1,1,81*,-2
CCOC(=O)C1C(=O)CC(C)(O)C(C(=O)OCC)C1c1ccco1 (stereo not drawn),30,1,0.7,-5,-2,-4
COc1cccc(-c2cc(C(=O)N3CCN(c4ncccn4)CC3)c3ccccc3n2)c1,73*,0,0.3,-5,96*,2
O=[N+]([O-])c1cccc(N/N=C/c2cccc3ccccc23)c1,.,.,.,-2,.,5
COc1cc2c(cc1NC(=S)Nc1cccc(C(F)(F)F)c1)oc1ccccc12,70*,0.2,0.3,58,79*,-6
CC(C)(C)OC(=O)NCCc1nnc(SCC(=O)Nc2cccc(Cl)c2)o1,35,0.7,0.7,-2,28,0
CSC1=C(C#N)C(C)C2=C(CC(C)(C)CC2=O)N1 (stereo not drawn),1,1.1,1,-7,-8,-3
Cc1cccc(C)c1NC(=O)CSc1nnc(NC(=O)CN2CCOCC2)s1,20,1,0.8,.,1,.
O=C(CN1CCN(S(=O)(=O)c2ccc(Cl)cc2)CC1)Nc1ccc2c(c1)OCCO2,42,0.9,0.6,6,14,-1
c1ccc(-c2nc(NCC3CCCO3)c3oc4ccccc4c3n2)cc1 (stereo not drawn),15,0.9,0.8,-8,14,4
CC(=O)N1c2ccccc2C(=O)OC1c1cccnc1 (stereo not drawn),12,0.9,0.9,-2,10,1
O=C(CN1C(=O)c2cccc3cccc1c23)Nc1ccc2c(c1)OCO2,7,0.8,0.9,.,15,.
Cc1cc(Nc2ccccc2)c2c([N+](=O)[O-])c(C)cc(C)c2n1,78*,0.2,0.2,-25,81*,3
Cc1nc(=O)cc(-c2ccccc2)n1-c1ccccc1,-3,1.1,1,-2,-11,2
COc1ccc(NC(C)c2cc(Cl)ccc2O)cc1 (stereo not drawn),58*,0.5,0.4,-6,49,2
Cc1cccc(-n2c(CNC(=O)c3ccc(S(=O)(=O)N4CCCC4)cc3)n[nH]c2=S)c1,53*,0.9,0.5,-10,5,-3
O=C(Nc1nonc1NC(=O)C1CCCCC1)C1CCCCC1,14,0.7,0.9,-21,27,4
Cc1ccc(Nc2cccccc2=O)cc1,75*,0.6,0.2,2,36,-5
Cc1ccc(NC(=O)/C=C/c2cccs2)c([N+](=O)[O-])c1,-16,1.1,1.2,9,-8,-2
CC(NC(=O)c1ccccc1)C(c1cccs1)N1CCOCC1 (stereo not drawn),57*,0.6,0.4,-9,45,-1
COC(=O)CC(=O)CSc1nc(C)cc(C)c1C#N,31,0.8,0.7,-7,21,-5
CC(C)CC(/C(O)=C(\C#N)c1nc2ccccc2[nH]1)N1C(=O)c2ccccc2C1=O (stereo not drawn),96*,0.1,0,18,95*,-7
SMILES,CYP2C19 inh,CYP2C9 activ,CYP2C19 act,CD11b adhes inh,CYP2C9 inhib,Mac1 fbg enh
O=S(=O)(NC1CCCC1)c1cccc(-c2nnc(-c3ccccc3)o2)c1,34,0.1,0.7,-24,87*,3
O=C(COc1ccc2ccccc2c1Br)Nn1cnnc1,98*,0.2,0,-31,85*,7
O=C(Cc1cccs1)NCc1ccccc1,41,1,0.6,8,3,0
C=CCc1c(OC)ccc2ccc(=O)oc12,57*,2.2*,0.4,-4,-124,-5
CCCCn1c(SCC(=O)Nc2cc(C)on2)nnc1-c1ccco1,17,1,0.8,5,4,-6
CCCc1nc2c(nnn2Cc2ccccc2F)c(=O)[nH]1,89*,1.5,0.1,-8,-52,-3
CC(=O)NCCOc1nc(N(C)C)nc(N(C)C)n1,4,1,1,-9,2,-1
CS(=O)(=O)n1nc(-c2ccc(Cl)cc2)nc1SCc1ccccc1,51*,0.3,0.5,40,69*,-6
CC1=NOC(=O)/C1=C\c1ccc(-c2cc(Cl)ccc2Cl)o1,60*,1,0.4,30,4,-6
C=CCn1c(COc2ccc(F)cc2)nnc1SCC(=O)N1CC(=O)Nc2ccccc21,48,2.1*,0.5,10,-110,-2
Cc1ccc(OCCNC(=O)c2ccco2)cc1C,26,0.9,0.7,-12,10,-1
CCOC(=O)c1cnc(-c2ccccc2)nc1N,85*,0.4,0.1,5,64*,1
Fc1ccc(N2CCN(Cc3nnc(-c4ccccc4)o3)CC2)cc1,.,.,.,-13,.,1
O=C(NCc1cccnc1)c1cccc(S(=O)(=O)N2CCOCC2)c1,61*,0.8,0.4,-15,24,-1
Cc1cc(C)c(C#N)c(SC2CCCCC2=O)n1 (stereo not drawn),61*,1.2,0.4,-24,-18,0
O=C(NC(=S)Nc1nc2c(s1)CSc1ccccc1-2)c1ccccc1,12,0.7,0.9,22,29,-5
CC(NC(=O)CSc1nc2ccccc2n1CCC#N)c1ccc(F)cc1 (stereo not drawn),94*,0.5,0.1,-38,55*,0
COc1ccccc1CNC(=O)c1ccc(NS(C)(=O)=O)cc1,-16,2*,1.2,-10,-96,3
C#CCOc1ccc(Cl)cc1/C=N/O,51*,0.6,0.5,3,45,-1
CC(C)(C)c1ccc(Cn2nnc3c(=O)[nH]c(C4CCCN(C(=O)Cc5cccs5)C4)nc32)cc1 (stereo not drawn),28,0.4,0.7,11,57*,-5
COc1ccc(N(Cc2cc3ccc(C)cc3[nH]c2=O)C(=O)c2ccco2)cc1,-25,1.2,1.2,-14,-20,-4
C=CCOc1c(Br)cc(CNn2nnnc2N)cc1OC,70*,0.7,0.3,-2,32,0
